# Measurements from PubChem BioAssay AID2058 (Sanford-Burnham Center for Chemical Genomics, 2009).
# The whole screen tested about 290,000 compounds, of which about 150 (0.052%) were called active.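 How the source made its calls: active means inhibition of at least 50% with at least 30 cells and total cytoplasm GFP at most 10,000,000; inconclusive means under 30 cells or total GFP of 10,000,000 plus; inactive means the rest.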 For the sample, actives were picked, then their nearest neighbours and some compounds at random. Measured potencies and affinities stand elsewhere.
# Molecular target: G-protein coupled receptor 35 (Homo sapiens) (UniProt Q9HC97)
# Sequence (Q9HC97 whole entry, looked up): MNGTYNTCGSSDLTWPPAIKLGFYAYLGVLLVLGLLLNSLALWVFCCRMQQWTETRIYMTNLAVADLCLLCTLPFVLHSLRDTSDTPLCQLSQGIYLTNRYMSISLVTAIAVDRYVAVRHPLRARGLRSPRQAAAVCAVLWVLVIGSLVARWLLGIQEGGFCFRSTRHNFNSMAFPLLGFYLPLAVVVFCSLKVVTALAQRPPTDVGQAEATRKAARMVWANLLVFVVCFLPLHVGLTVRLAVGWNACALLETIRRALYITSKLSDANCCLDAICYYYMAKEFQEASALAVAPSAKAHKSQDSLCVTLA
# Assay: GPR35 antagonists blocking zaprinast-driven arrestin recruitment, primary screen, imaging, U2OS, beta-arrestin-GFP, zaprinast agonist (AID 2058)
# Conditions: U2OS GPR35 beta-arrestin-GFP translocation imaging, zaprinast antagonism; at 10 µM; hits give high values
row,Structure (SMILES),inhibition
1,O=C(CCN1C(=O)/C(=C/c2cccs2)SC1=S)Nc1ccc(C(=O)O)c(O)c1,-2.6% (inactive)
2,COc1ccc(NC(=O)/C(Cl)=C(/Cl)S(=O)Cc2ccc(Cl)cc2)cn1 (stereo not given),3.1% (inactive)
3,CCCC1C2CN(C(C)=O)CC=C2C(C#N)=C(N)C1(C#N)C#N (stereo not given),8.7% (inactive)
4,CC1Cc2ccccc2N1C(=O)CN(C)S(=O)(=O)c1cccc2cccnc12 (stereo not given),-6.9% (inactive)
5,CCn1c(Oc2ccc(F)cc2)nc2c1c(=O)n(C)c(=O)n2C,5.5% (inactive)
6,Oc1ccccc1C1=NN(c2ccccc2)C(c2ccc(F)cc2)C1 (stereo not given),1.5% (inactive)
7,N#C/C(=C/c1ccc(N2CCCCCC2)o1)c1cccc(F)c1,104% (active)
8,Brc1ccc(N=C/C=C/C=C/Nc2ccc(Br)cc2)cc1,40.6% (inactive)
9,N#C/C(=C\c1ccccc1OCC(=O)O)c1nc2ccccc2[nH]1,-0.8% (inactive)
10,CCOc1ccc(NC(=S)N(CCN2CCOCC2)Cc2cc3cc4c(cc3[nH]c2=O)OCCO4)cc1,6.4% (inactive)
11,COC(=O)c1sc(NC(=O)CSc2nnc(Cn3nnc4ccccc43)n2C)nc1C,5.3% (inactive)
12,CCOc1cc(N(CC)CC)ccc1/C=C(/C#N)c1nc2ccccc2[nH]1,99.9% (active)
13,CCOC(=O)C1=C(Cc2ccc(F)cc2)C(=O)c2ccccc2C1=O,11.7% (inactive)
14,Cc1cc(-c2nn(-c3ccccc3F)cc2CN(C)CC(O)CO)c(C)s1 (stereo not given),103% (active)
15,O=C(NNC(=S)Nc1ccc(F)cc1F)c1ccco1,-12.7% (inactive)
16,C[C@H](NC(=O)c1nc[nH]c1C(=O)N[C@H](C)c1ccccc1)C(=O)OC(C)(C)C,5.8% (inactive)
17,NC(=O)c1cc2cc([N+](=O)[O-])ccc2oc1=O,-20% (inactive)
18,O=c1[nH]c(CN2CCCC2)nc2sc3c(c12)CCC3,0.2% (inactive)
19,O=C(Nc1ccccc1)C1=C[C@@H](c2csc3ccccc23)C[C@@H](OCc2ccc(CO)cc2)O1,-24.8% (inactive)
20,CC(=O)Nc1cccc(NC(=O)Cc2ccc3ccccc3c2)c1,0.8% (inactive)
21,COC(=O)c1cc(NC2c3ccccc3C(=O)N2c2cccnc2)cc(C(=O)OC)c1 (stereo not given),-4% (inactive)
22,CC1(C)CCCC2=C1CC1C(=O)N(O)C(=O)C1C2 (stereo not given),2.3% (inactive)
23,O=C(OCc1cc(Cl)ccc1OC(F)F)c1ccc([N+](=O)[O-])o1,8.7% (inactive)

row,Structure (SMILES),inhibition
1,N#C/C(=C/c1ccc(N2CCCCC2)o1)c1cccc(F)c1,55.7% (active)
2,COc1cc([C@@H]2[C@H]3CN(C)CC=C3C(C#N)=C(N)C2(C#N)C#N)cc2c1OCO2,48.3% (inactive)
3,CCOC(=O)CC1C(=O)NCCN1c1nc2c(C)cccn2c(=O)c1/C=C1\SC(=S)N(CC(C)C)C1=O (stereo not given),58.9% (active)
4,COc1ccc(C(=O)NNS(=O)(=O)c2ccccc2)cc1,-5.9% (inactive)
5,CS(=O)(=O)N1N=C(c2ccc(Br)cc2)CC1c1ccc2c(c1)OCO2 (stereo not given),20.6% (inactive)
6,CC(C)(C)C(=O)C[n+]1ccccc1,-9.2% (inactive)
7,O=C(Nc1nc2ccc(Cl)cc2s1)c1ccc(N2CCCCC2)c([N+](=O)[O-])c1,4.2% (inactive)
8,CC(C)CNS(=O)(=O)c1ccc2c(c1)OCCO2,13.4% (inactive)
9,CSc1nc2ccccc2cc1/C=C(\C#N)c1cccc(Cl)c1,3.7% (inactive)
10,Cc1ccc(C(=O)O)cc1NC(=O)C1=CSCCO1,-0.5% (inactive)
11,CC(/C=C1\SC(=O)N(CC(=O)Nc2ccc(O)cc2)C1=O)=C\c1ccccc1,-6.3% (inactive)
12,CC(=O)N1CCc2[nH]c3ccccc3c2C1,4.9% (inactive)
13,CC(C)N1C(=O)S/C(=C/c2ccc(Sc3nc4ccccc4[nH]3)o2)C1=O,-6.1% (inactive)
14,CC(=O)Nc1ccc(-c2nnc(SCc3ccccc3C#N)n2C)cc1,-3.6% (inactive)
15,O=C(/C=C/c1c[nH]c2ccccc12)c1ccccc1,-6.3% (inactive)
16,COc1ccc(/C=C2\SC(=S)N(CCCC(=O)Nc3ccc(O)cc3)C2=O)cc1,44.8% (inactive)
17,CC1Sc2ccc(S(=O)(=O)CCC(=O)NCc3ccc(Cl)cc3)cc2NC1=O (stereo not given),7.8% (inactive)
18,CCOC(=O)C1=C(O)c2ccccc2C(=O)/C1=C\c1ccc(CC)cc1,31.1% (inactive)
19,COCCNC(=O)CSc1nc2ccc(N3CCOCC3)cc2c(=O)n1CCc1ccccc1,-7.7% (inactive)
20,O=C(COC(=O)Cn1cnc2ccccc2c1=O)Nc1cc(Cl)ccc1[N+](=O)[O-],-6.5% (inactive)
21,CCOC(=O)N1CC=C2C(C#N)=C(N)C(C#N)(C#N)[C@H](c3ccccc3OCC)[C@H]2C1,2.1% (inactive)
22,CC1CN(CCC(=O)Nc2ccc3c(c2)OCO3)CC(C)O1 (stereo not given),-12% (inactive)
23,CCCCn1c(=N)n(CC(=O)c2ccc(OC)cc2)c2ccccc21,-0.5% (inactive)

row,Structure (SMILES),inhibition
1,Cc1ccc(C(=O)N(CC(=O)NC2CCCC2)c2ccccc2C)s1,4.4% (inactive)
2,N=C1/C(=C\c2ccc(-c3ccc(C(=O)O)cc3)o2)C(=O)N=C2SC=C(c3ccccc3)N12,43% (inactive)
3,Nc1c(S(=O)(=O)c2cccs2)c2nc3ccccc3nc2n1CC1CCCO1 (stereo not given),4.2% (inactive)
4,CN(Cc1nc(-c2cccc(Cl)c2)no1)C1CCOCC1,-8.4% (inactive)
5,CN1C=CC2=C(C#N)C(N)C(C#N)(C#N)[C@H](c3ccccc3)[C@H]2C1 (stereo not given in full),38.1% (inactive)
6,O=C(CCC1N=C2c3ccccc3N=C(SCC(=O)NCC3CCCO3)N2C1=O)NCc1ccc(F)cc1 (stereo not given),-0.5% (inactive)
7,CCn1c(CC(=O)Nc2ccccc2F)nnc1SCC(=O)N1CCN(c2ccccc2)CC1,-10.6% (inactive)
8,CCc1c(C)sc(NC(=O)c2ccco2)c1C(=O)N1CCOCC1,-15.5% (inactive)
9,CC(=O)Nc1sc(/C(C#N)=C\c2cccc(Cl)c2)nc1-c1ccc(C)cc1,18.1% (inactive)
10,CCc1ccc(/C=C2/SC(=S)N(CCC(=O)Nc3cccc(C(=O)O)c3)C2=O)cc1,-9.9% (inactive)
11,COC(=O)c1cnn(-c2ccc(Cl)cc2)c1/C=N/NC(N)=S,7% (inactive)
12,COc1ccc(OC)c(NC(=O)C2CCN(S(=O)(=O)c3cccs3)CC2)c1,4.3% (inactive)
13,O=C1CC(c2ccccc2)N1c1ccccc1 (stereo not given),8.1% (inactive)
14,COC(=O)c1ccc(CSc2nc(C)nc3c2c(=O)n(C)c(=O)n3C)o1,-16.8% (inactive)
15,COC(=O)c1cnn(-c2ccccc2)c1/C=N/NC(=S)Nc1ccccc1,35.2% (inactive)
16,FC(F)(F)c1cnc(-c2cnc3c(-c4ccc(Cl)cc4)cnn3c2)c(Cl)c1,2.1% (inactive)
17,O=C1C2C3C=CC(C3)C2C(=O)N1CCCCCCN1C(=O)C2C3C=CC(C3)C2C1=O (stereo not given),-2% (inactive)
18,CCCN1C(=O)/C(=C/c2c(N3CCNC(=O)C3CC(=O)OC)nc3c(C)cccn3c2=O)SC1=S (stereo not given),12.4% (inactive)
19,N#CC(C#N)=C1C=C2C=C(N3CCCCCC3)CCC2CC1 (stereo not given),46% (inactive)
20,COc1ccc(C2c3c(ccc4ccccc34)Oc3ncn4nc(CO/N=C/c5ccccc5)nc4c32)cc1 (stereo not given),-1.8% (inactive)
21,COc1ccc(/C=C/C(=O)NCC(=O)N/N=C/c2ccc(OC)cc2)cc1,9% (inactive)
22,COc1cccc(/C=c2\s/c(=C/C(=O)c3ccc(C)cc3)[nH]c2=O)c1OC,-9.9% (inactive)
23,COc1ccc(C)cc1Nc1n[n+](-c2ccccc2)c(-c2ccc(C(=O)O)cc2)s1,7.9% (inactive)

row,Structure (SMILES),inhibition
1,Cc1ccc(/C=C(/C#N)C(=O)NC(C)c2ccccc2)o1 (stereo not given),-7.7% (inactive)
2,COc1ccc(NC(=O)c2cc3c([nH]c4ccccc43)c(C)n2)cc1,-5.7% (inactive)
3,Cc1[nH]c2ccccc2c1/C=C/C(=O)c1ccccc1,4.5% (inactive)
4,COc1ccc(COc2ccccc2C(=O)Nc2ccccn2)cc1[N+](=O)[O-],15.8% (inactive)
5,O=C(CSCc1ccc(Cl)cc1)Nc1ccc(Br)cc1C(=O)O,2.2% (inactive)
6,O=C(O)c1ccc(COc2ccccc2[N+](=O)[O-])o1,9.8% (inactive)
7,COc1ccc(OC)c2[nH]c(C(=O)N3CCC(C(=O)O)CC3)cc12,-3.2% (inactive)
8,CCOC(=O)c1c(-c2ccccc2)csc1NC(=O)/C(C#N)=C/c1ccc(OC)c(OC)c1,-10.8% (inactive)
9,CCc1nnc(NS(=O)(=O)c2ccc(NC(=S)NC(=O)/C=C/c3ccccc3)cc2)s1,-2.9% (inactive)
10,COC(=O)c1sc(S(=O)(=O)N2CCC(C)CC2)c(C(=O)OC)c1C,10.9% (inactive)
11,N#CC(C#N)=C1C=C2C=C(N3CCCCC3)CCC2CC1 (stereo not given),11.2% (inactive)
12,CC(C)C1=NN2C(=N)CC(=O)N=C2S1,-12.3% (inactive)
13,CN(C)/C=C1\SC(=S)N(c2ccc(Br)cc2)C1=O,21.4% (inactive)
14,COC1CCN(C(=O)c2cc(COc3ccc(-n4cncn4)cc3)on2)CC1,17.9% (inactive)
15,O=c1ccc2cc3c4c(c2o1)CCCN4CCC3,22.1% (inactive)
16,COc1ccc(C(=O)/C=C/c2ccc(N3CCCCC3)c([N+](=O)[O-])c2)cc1,2.4% (inactive)
17,N#C/C(=C/c1ccc(N2CCOCC2)o1)c1ccc(Br)cc1,37.8% (inactive)
18,COc1ccc(S(=O)(=O)N2CCN(c3ccccn3)CC2)cc1OC,2.6% (inactive)
19,Cc1nc(N2CCC(C)CC2)c2c(C)c(C(=O)Nc3ccc(C(F)(F)F)cc3)sc2n1,25.3% (inactive)
20,COc1cccc(Nc2nc(N)c([N+](=O)[O-])c(N3CCOCC3)n2)c1,0.4% (inactive)
21,CN(C)c1ccc(/C=C/C(=O)c2cc(Cl)ccc2O)cc1,57.6% (active)
